This is an account of results in PubChem BioAssay (EPA / NIEHS).

Values joined by “and” are separate entries in the source; they are usually repeats but may differ in a detail not shown here. Identical values can stand only once. Some structures have more than one record in an assay (separate samples or runs), and their calls can disagree. Active and inactive are the calls of the source. How the source made its calls: active means hit-call score of the fitted dose curve at least 0.9, where 1 is the maximum; inactive means score below 0.9.

Experiment [1] can be described thus: APR_HepG2_NuclearSize_72hr: Apredica 72-hour HepG2 Assay for Nuclear Size (AID 2282925). The following applies: high-content imaging, actives raise or lower the signal. In short, it runs like this: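 HepG2 cells dosed 72 h at 0.39–200 uM (10 concentrations, duplicate) in 0.5% v/v DMSO final. Fixed, Hoechst 33342-stained nuclei imaged; nuclear diameter measured by automated image analysis. Bidirectional fit versus DMSO.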

Experiment [2] is described as follows: ATG_CRE_CIS: Attagene CIS-FACTORIAL HepG2 Assay for human cAMP Responsive Element (CRE) binding protein 3 (AID 2282926). Conditions: HepG2 CRE cis-reporter, Attagene multiplexed mRNA; actives raise or lower the signal. In short, it runs like this:
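Endogenous CRE-binding activity in HepG2 is reported through a cis-regulated transfected reporter. Following a day of exposure, mRNA levels are determined by reverse transcription PCR and fluorescent fragment analysis; fits run in both directions versus DMSO.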

Experiment [3] has as its target CCAAT/enhancer-binding protein beta (Homo sapiens) (UniProt P17676). The experiment is described as follows: ATG_C_EBP_CIS: Attagene CIS-FACTORIAL HepG2 Assay for human CCAAT/Enhancer Binding Protein (C/EBP) beta (AID 2282927). The following applies: HepG2 Attagene cis-factorial transcription factor reporter; actives raise or lower the signal. The gist of the method: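 HepG2, transient MRTU transfection, 24 h treatment. RT-PCR plus CE fluorescence; DMSO negative control, bidirectional fit.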

Experiment [4] can be described thus: ATG_CMV_CIS: Attagene CIS-FACTORIAL HepG2 Assay for human CMV (Internal Marker) (AID 2282928).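 Further: endpoint acts as a background internal control marker rather than a target.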 Conditions: HepG2 CMV promoter reporter, transcription factor profiling; actives raise or lower the signal. In short, it runs like this:
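HepG2 cells transiently transfected with multiple cis-regulated reporter units; 24 h compound exposure. Reporter mRNA quantified by RT-PCR, 6-FAM primer-extension labeling, HpaI digestion and capillary electrophoresis; bidirectional fitting against DMSO baseline.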

The nature of experiment [5]: ATG_DR4_LXR_CIS: Attagene CIS-FACTORIAL HepG2 Assay for human Liver X Receptor (LXR), DR4 submotif (AID 2282929). Conditions: HepG2 Attagene DR4 cis-reporter, mRNA transcription; actives raise or lower the signal. In short, it runs like this:
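Readout: reporter transcript fluorescence after RT-PCR and capillary electrophoresis, fitted bidirectionally against DMSO controls. Human HepG2 liver cells carried transiently transfected multiplexed reporter constructs; endogenous transcription factor activity measured 24 h post-dosing.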

Experiment [6] concerns the target Aryl hydrocarbon receptor (Homo sapiens) (UniProt P35869). As to the kind of experiment: ATG_Ahr_CIS: Attagene CIS-FACTORIAL HepG2 Assay for human Aryl Hydrocarbon Receptor (Ahr) (AID 2282930). Conditions: HepG2 AhR cis-factorial reporter transcription; actives raise or lower the signal. The gist of the method:
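Endogenous factor activity is tracked through cis-promoter reporter units transfected into HepG2 cells. Transcript levels at 24 h are read by fluorescent RT-PCR and capillary electrophoresis, with activity in either direction scored relative to DMSO.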

Experiment [7] is described as follows: ATG_AP_1_CIS: Attagene CIS-FACTORIAL HepG2 Assay for human Activator Protein 1 (AP-1) (AID 2282931). The following applies: HepG2 Attagene cis-factorial AP-1 reporter mRNA; actives raise or lower the signal. The gist of the method: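 Reporter transcripts were measured 24 h after dosing by RT-PCR and capillary electrophoresis of fluorescent fragments. Cells: HepG2 carrying transfected cis-regulated reporter constructs reading endogenous factor activity. Gain or loss fitted against DMSO.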

Experiment [8] in a line: ATG_AP_2_CIS: Attagene CIS-FACTORIAL HepG2 Assay for human Activator Protein 2 (AP-2) (AID 2282932). The following applies: HepG2 AP-2 cis-reporter, Attagene transcription factor profiling; actives raise or lower the signal. In short, it runs like this:
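Multiplexed mRNA reporter assay in HepG2: cis-regulated units report endogenous factor activity after 24 h treatment. Fluorescence from capillary electrophoresis of RT-PCR products gives the signal, with DMSO as baseline.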

Experiment [9] is described as follows: ATG_BRE_CIS: Attagene CIS-FACTORIAL HepG2 Assay for human Bone Morphogenetic Protein (BMP) Response Element (BRE) (AID 2282933). Conditions: HepG2 BMP response element reporter, Attagene transcription factor profiling; actives raise or lower the signal. In short, it runs like this:
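HepG2 cells transiently transfected with multiplexed cis-element reporter units were dosed with chemical for 24 h. Reporter mRNA was measured by RT-PCR with fluorescent labelling, HpaI digestion and capillary electrophoresis; bidirectional fitting relative to DMSO.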

In experiment [10] the target is Retinoic acid receptor alpha (Homo sapiens) (UniProt P10276). The experiment is described as follows: ATG_DR5_RAR_CIS: Attagene CIS-FACTORIAL HepG2 Assay for human Retinoic Acid Receptor Alpha (RARE), DR5 submotif (AID 2282934).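 On AC50: reporter responds to endogenous RAR alpha beta and gamma in HepG2 not RARA alone.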 The following applies: HepG2 Attagene cis-factorial RARE DR5 reporter, mRNA; actives raise or lower the signal. In short, it runs like this:
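After 24 h of chemical exposure, transiently transfected HepG2 cells were lysed for total RNA; the DR5-regulated reporter transcript was quantified via RT-PCR and capillary electrophoresis, with activity fitted bidirectionally against DMSO.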

Experiment [11] addresses Transcription factor E2F1 (Homo sapiens) (UniProt Q01094). As to the kind of experiment: ATG_E2F_CIS: Attagene CIS-FACTORIAL HepG2 Assay for human E2F Transcription Factor 1 (AID 2282935). The following applies: HepG2 Attagene cis-reporter, E2F reporter RNA transcripts; actives raise or lower the signal. In short, it runs like this: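 Measures reporter transcript levels via RT-PCR with capillary electrophoresis detection in HepG2 cells harboring cis-regulated reporter units; 24 h post-dose; bidirectional curve fitting with DMSO as baseline.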

Experiment [12] is described as follows: ATG_E_Box_CIS: Attagene CIS-FACTORIAL HepG2 Assay for human Enhancer Box (E-box) (AID 2282936). Conditions: HepG2 E-box cis-reporter transcription, actives raise or lower the signal. In short, it runs like this:
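First, HepG2 cells receive multiple cis-regulated reporter constructs by transient transfection. Next, chemicals are applied for 24 h. Finally, reporter mRNA is quantified via RT-PCR and capillary electrophoresis, with DMSO as baseline.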

The nature of experiment [13]: ATG_M_61_CIS: Attagene CIS-FACTORIAL HepG2 Assay for M61 Transcription Factor (Internal Marker) (AID 2282937). The following applies: HepG2 Attagene CIS-FACTORIAL M61 internal marker reporter; actives raise or lower the signal. The gist of the method: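 Readout: fluorescent reporter mRNA fragments resolved by capillary electrophoresis after RT-PCR. Transiently transfected human HepG2 cells carried MRTU constructs reporting endogenous TF activity; 24 h chemical exposure; gain or loss of signal fitted relative to DMSO.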

A short description of experiment [14]: ATG_M_19_CIS: Attagene CIS-FACTORIAL HepG2 Assay for M19 Transcription Factor (Internal Marker) (AID 2282939). The following applies: HepG2 Attagene CIS-FACTORIAL M19 internal marker reporter; actives raise or lower the signal. In short, it runs like this:
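HepG2 cells transiently transfected with cis-regulated multiple reporter transcription units were dosed for 24 h; reporter mRNA was quantified by RT-PCR, 6-FAM primer-extension labelling, HpaI digestion and capillary electrophoresis, with bidirectional fitting against DMSO baseline.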

A short description of experiment [15]: ATG_ERE_CIS: Attagene CIS-FACTORIAL HepG2 Assay for Estrogen Response Element (ERE) (AID 2282940). The following applies: HepG2 ERE cis-reporter, Attagene RNA transcript; actives raise or lower the signal. The gist of the method: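 HepG2 cells transiently transfected with cis-promoter-driven multiplexed reporter transcription units report endogenous TF activity. After 24 h compound exposure, reporter mRNA is quantified by RT-PCR with capillary electrophoresis fluorescence; bidirectional fitting versus DMSO baseline.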

The nature of experiment [16]: ATG_Ets_CIS: Attagene CIS-FACTORIAL HepG2 Assay for human Erythroblast Transformation Specific (ETS) (AID 2282941). Conditions: HepG2 ETS cis-reporter transcription, actives raise or lower the signal. In short, it runs like this:
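HepG2 cells transiently transfected with cis-promoter reporter transcription units were dosed for 24 h; reporter mRNA was measured by RT-PCR, 6-FAM primer extension, HpaI digestion and capillary electrophoresis, with bidirectional fitting against DMSO baseline.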

Experiment [17] has as its target Hepatocyte nuclear factor 3-beta (Homo sapiens) (UniProt Q9Y261). As to the kind of experiment: ATG_FoxA2_CIS: Attagene CIS-FACTORIAL HepG2 Assay for human Forkhead box A2 (FOXA2) (AID 2282942). Conditions: HepG2 cis-reporter transcription factor activity, 24 h; actives raise or lower the signal. In short, it runs like this:
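Readout: fluorescent reporter transcripts resolved by capillary electrophoresis after RT-PCR. Transiently transfected HepG2, 24 h compound exposure, endogenous TF activity at cis promoter elements. Gain or loss of signal fitted relative to DMSO.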

Experiment [18] in a line: ATG_FoxO_CIS: Attagene CIS-FACTORIAL HepG2 Assay for human Forkhead box O (FoxO) (AID 2282943). Conditions: HepG2 Attagene cis-reporter, FoxO element, mRNA; actives raise or lower the signal. In short, it runs like this: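 Transfected HepG2 reporter cells exposed to test chemical for 24 h; reporter RNA measured by reverse transcription, PCR and fluorescent capillary electrophoresis; curves fitted for increases and decreases against DMSO.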

The nature of experiment [19]: ATG_GATA_CIS: Attagene CIS-FACTORIAL HepG2 Assay for human GATA Binding Protein (AID 2282944). The following applies: HepG2 GATA cis-element reporter, Attagene multiplex mRNA; actives raise or lower the signal. The gist of the method:
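HepG2 cells transiently transfected with multiplexed cis-element reporter units reflecting endogenous transcription factor activity; reporter mRNA measured after 24 h dosing by RT-PCR, 6-FAM labeling, HpaI digestion and capillary electrophoresis. Bidirectional fitting versus DMSO baseline.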

Sequence of Retinoic acid receptor alpha (Homo sapiens) (P10276 whole entry, looked up): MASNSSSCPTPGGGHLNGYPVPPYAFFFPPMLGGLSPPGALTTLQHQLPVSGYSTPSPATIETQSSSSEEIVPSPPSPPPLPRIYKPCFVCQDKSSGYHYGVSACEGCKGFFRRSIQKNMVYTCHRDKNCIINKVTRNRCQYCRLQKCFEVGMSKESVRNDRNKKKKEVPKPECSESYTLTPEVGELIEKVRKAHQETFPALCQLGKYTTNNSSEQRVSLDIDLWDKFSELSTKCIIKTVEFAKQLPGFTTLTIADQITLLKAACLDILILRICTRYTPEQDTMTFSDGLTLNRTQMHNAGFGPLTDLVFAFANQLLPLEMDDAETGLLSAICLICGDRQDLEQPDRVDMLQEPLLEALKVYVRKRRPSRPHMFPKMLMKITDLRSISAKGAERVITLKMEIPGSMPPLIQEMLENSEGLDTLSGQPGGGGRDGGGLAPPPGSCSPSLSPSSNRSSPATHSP
Sequence of CCAAT/enhancer-binding protein beta (Homo sapiens) (P17676 whole entry, looked up): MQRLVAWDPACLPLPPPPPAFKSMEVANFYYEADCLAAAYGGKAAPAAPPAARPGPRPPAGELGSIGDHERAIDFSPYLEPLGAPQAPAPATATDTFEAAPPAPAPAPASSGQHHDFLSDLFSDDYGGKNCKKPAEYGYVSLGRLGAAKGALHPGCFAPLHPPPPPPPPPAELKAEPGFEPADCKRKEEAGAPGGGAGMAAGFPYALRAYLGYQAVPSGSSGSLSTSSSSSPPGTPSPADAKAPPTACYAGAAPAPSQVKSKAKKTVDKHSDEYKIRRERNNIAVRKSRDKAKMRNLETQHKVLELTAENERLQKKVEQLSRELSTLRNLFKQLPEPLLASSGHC
Sequence of Aryl hydrocarbon receptor (Homo sapiens) (P35869 whole entry, looked up): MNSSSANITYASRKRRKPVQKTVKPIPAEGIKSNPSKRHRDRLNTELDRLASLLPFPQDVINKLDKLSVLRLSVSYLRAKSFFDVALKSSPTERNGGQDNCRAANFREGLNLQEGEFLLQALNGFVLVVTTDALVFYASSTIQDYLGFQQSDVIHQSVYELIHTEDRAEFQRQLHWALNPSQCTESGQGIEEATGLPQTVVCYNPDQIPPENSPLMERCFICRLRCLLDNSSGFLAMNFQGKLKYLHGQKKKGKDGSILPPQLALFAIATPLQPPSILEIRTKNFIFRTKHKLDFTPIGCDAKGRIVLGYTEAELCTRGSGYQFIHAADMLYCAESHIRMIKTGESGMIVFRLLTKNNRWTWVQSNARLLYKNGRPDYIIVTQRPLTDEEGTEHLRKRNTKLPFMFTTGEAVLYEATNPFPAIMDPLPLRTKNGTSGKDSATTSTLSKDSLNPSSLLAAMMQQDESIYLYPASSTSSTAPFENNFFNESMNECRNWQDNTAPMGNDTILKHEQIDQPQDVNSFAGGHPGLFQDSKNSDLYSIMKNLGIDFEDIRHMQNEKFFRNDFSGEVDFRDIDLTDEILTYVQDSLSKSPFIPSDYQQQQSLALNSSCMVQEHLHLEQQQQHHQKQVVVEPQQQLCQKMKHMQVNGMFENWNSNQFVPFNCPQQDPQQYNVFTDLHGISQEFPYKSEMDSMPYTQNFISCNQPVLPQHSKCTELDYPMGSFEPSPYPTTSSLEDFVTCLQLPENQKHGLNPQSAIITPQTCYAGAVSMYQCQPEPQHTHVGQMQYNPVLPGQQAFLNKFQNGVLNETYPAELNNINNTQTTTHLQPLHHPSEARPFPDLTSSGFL
Sequence of Hepatocyte nuclear factor 3-beta (Homo sapiens) (Q9Y261 whole entry, looked up): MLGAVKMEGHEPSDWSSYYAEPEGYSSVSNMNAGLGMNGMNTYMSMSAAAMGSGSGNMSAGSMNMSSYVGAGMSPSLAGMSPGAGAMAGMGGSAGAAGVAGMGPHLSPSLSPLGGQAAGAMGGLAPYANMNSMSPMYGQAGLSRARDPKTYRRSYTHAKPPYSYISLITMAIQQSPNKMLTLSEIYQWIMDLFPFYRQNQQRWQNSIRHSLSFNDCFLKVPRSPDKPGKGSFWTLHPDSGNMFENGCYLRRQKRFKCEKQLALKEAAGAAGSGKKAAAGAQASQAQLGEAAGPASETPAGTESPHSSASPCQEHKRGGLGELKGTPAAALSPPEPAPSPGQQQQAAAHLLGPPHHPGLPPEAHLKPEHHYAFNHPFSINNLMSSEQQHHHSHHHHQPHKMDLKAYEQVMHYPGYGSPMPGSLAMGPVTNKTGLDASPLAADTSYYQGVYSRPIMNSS
Sequence of Transcription factor E2F1 (Homo sapiens) (Q01094 whole entry, looked up): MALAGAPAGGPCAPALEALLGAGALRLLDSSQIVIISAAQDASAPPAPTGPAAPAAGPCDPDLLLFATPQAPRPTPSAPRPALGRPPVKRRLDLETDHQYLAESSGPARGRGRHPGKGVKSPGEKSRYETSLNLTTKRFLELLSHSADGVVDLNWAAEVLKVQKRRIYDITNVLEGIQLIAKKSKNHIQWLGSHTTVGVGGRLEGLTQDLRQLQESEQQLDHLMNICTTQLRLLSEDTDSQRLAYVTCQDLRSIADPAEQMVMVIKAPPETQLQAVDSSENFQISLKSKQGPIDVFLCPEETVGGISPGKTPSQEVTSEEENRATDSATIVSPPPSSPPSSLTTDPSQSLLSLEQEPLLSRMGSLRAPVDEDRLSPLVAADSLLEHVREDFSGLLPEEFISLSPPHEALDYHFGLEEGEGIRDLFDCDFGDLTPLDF

As a reminder, the AC50 is the midpoint of the concentration-response curve, whichever way the signal moves. `CCCCOC(=O)[C@@H](C)Oc1ccc(Oc2ccc(C(F)(F)F)cn2)cc1`: the compound was called inactive in experiment [1], in [2], in [3], in [4], in [5] and in experiment [6]. In addition, the result in experiment [7], in [8], in experiment [9], in [10], in experiment [11] and in experiment [12] was inactive. Also, the outcome in experiment [13], in experiment [14], in [16], in experiment [17] and in experiment [18] was inactive. In addition, the AC50 in experiment [15] is 59.1 µM (active).

Consider `CC(C)CCCCCCc1ccc(O)cc1`, for which the call in experiment [1], in experiment [2], in experiment [3], in [4], in experiment [5] and in [6] was inactive. Further, the call in experiment [8], in experiment [9], in experiment [10], in [11], in [12] and in experiment [13] was inactive. The call in experiment [14], in experiment [16], in [17], in [18] and in experiment [19] was inactive. Besides, the AC50 in experiment [2] was 17.3 µM (active) and 16.4 µM (active); in experiment [3] it was 18.1 µM (active) and 15.4 µM (active); in experiment [4], 13.1 µM (active) and 17.4 µM (active); in [5], 15.9 µM (active) and 21 µM (active) and 16.6 µM (active); in [6], 21 µM (active); in [8], 18.2 µM (active) and 17.2 µM (active). For the same compound, the AC50 in [9] was 20.7 µM (active); in [10] it was 11.1 µM (active); in experiment [12] it was 17.6 µM (active) and 16.8 µM (active) and 15.6 µM (active); in experiment [15] it was 644 nM (active) [middle of 4 runs]; in experiment [16] it was 17.1 µM (active); in experiment [17], 21.8 µM (active). Further, the AC50 in experiment [18] is 20.3 µM (active) and 17.9 µM (active).
